Rows were chosen to be rich in hits. Some 18% of all compounds tested hit in one or more screens of this group.
TDP1 block: qHTS Assay for Inhibitors of Tyrosyl-DNA Phosphodiesterase (TDP1) | AID 485290, 2010 | recombinant TDP1, AlphaScreen DNA substrate cleavage | actives 0.28% (n = 350,000) | Potency, µM (doses to about 130 µM), most hits filed as inhibitors | Tyrosyl-DNA phosphodiesterase 1 (Homo sapiens), Q9NUW8; note: nearly all actives have a fitted effect of over 40% in size
Target sequence (Q9NUW8 whole entry, looked up): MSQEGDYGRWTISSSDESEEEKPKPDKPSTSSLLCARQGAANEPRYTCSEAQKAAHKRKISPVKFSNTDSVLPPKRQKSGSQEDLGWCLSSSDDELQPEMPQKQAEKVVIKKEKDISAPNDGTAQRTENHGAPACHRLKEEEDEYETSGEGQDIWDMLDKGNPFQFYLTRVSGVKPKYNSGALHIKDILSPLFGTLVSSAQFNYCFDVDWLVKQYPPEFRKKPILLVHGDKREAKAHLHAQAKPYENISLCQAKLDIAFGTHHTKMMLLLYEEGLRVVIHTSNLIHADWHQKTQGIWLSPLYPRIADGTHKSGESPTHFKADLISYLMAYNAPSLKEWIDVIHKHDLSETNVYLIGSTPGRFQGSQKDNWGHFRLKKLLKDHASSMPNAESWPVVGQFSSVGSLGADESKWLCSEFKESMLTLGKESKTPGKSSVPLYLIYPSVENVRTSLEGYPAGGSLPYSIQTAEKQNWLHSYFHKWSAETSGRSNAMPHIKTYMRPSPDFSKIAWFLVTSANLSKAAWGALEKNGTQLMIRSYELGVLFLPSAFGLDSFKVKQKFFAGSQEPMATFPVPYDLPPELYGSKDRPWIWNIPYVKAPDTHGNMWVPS
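Tdp1 1 nM final; 15 min RT w/ cpd; substrate 15 nM, 5 min; beads 10 ug/ml, 10 min; AlphaScreen read. Neg ctrl: no enzyme.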
HepG2 tox-1: qHTS for Inhibitors of TGF-b: Cytotox Counterscreen; actives 0.76% (n = 410,000); HepG2 CAGA-GFP viability, ATP luminescence, 18 h; AID 588856, 2011; Potency, µM (top dose mostly 46.1 µM), hits mostly cytotoxic
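CellTiter-Glo luminescence gave cytotoxicity after 18 hours at 37 degrees C. The cells were HepG2 CAGA-GFP in 1% FBS DMEM, stimulated with 500 pg/mL TGF-beta after compound addition. %Activity was normalised to no-cell wells (complete cell-killing) and DMSO (no toxicity), and curves were fitted and classified.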
IL-1B inflam inh: qHTS for Inhibitors of Inflammasome Signaling: IL-1-beta AlphaLISA Primary Screen; THP-1 LPS/ATP IL-1B secretion, AlphaLISA, 16 h; active compounds read low; activity change, % at 57.5 µM; actives 4.7% (n = 360,000); in the data active = activity change below about -50%; inconclusive = mostly about -30% to -49%
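Secreted IL-1B measured by AlphaLISA bead assay after 16 h compound exposure of THP-1 cells; compounds (final up to 57.5 uM) added 1 h before LPS (250 ng/mL) and ATP (1.25 mM) stimulation; lower signal means less secretion.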
DT40 TDP1 CPT: qHTS for Inhibitors of human tyrosyl-DNA phosphodiesterase 1 (TDP1): qHTS in cells in presence of CPT | Potency, µM (series often up to 46.2 µM), most hits filed as inhibitors | AID 686979, 2013 | chicken DT40 Tdp1-/-;hTDP1 cells + 20 nM CPT, ATP luminescence, 48 h | actives 12% (n = 420,000); note: nearly all actives have a fitted effect of over 55% in size
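Cell growth measured by CellTiter-Glo luminescence after a minimum 48 h, 37 C compound exposure with 20 nM CPT in Tdp1-knockout DT40 cells stably expressing hTDP1, seeded 400/well; qHTS titration format.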
TGFb SMAD3 inh: qHTS for Inhibitors of TGF-b. HepG2 CAGA-GFP TGF-b/SMAD3 reporter, GFP fluorescence, 18 h; TGF-beta stimulated, 500 pg/mL final. Potency, µM (series often up to 46.1 µM), usual class: inhibitors. actives 1.2% (n = 410,000). AID 588855, 2011; note: nearly all actives have a fitted effect of over 65% in size
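Cell-based qHTS in HEPG2 carrying a CAGA-GFP Smad reporter; compounds added before 500 pg/mL final TGF-beta, 18 h incubation at 37 degrees C, GFP fluorescence quantified per cell by imaging cytometry.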
DT40 TDP1 no CPT: qHTS for Inhibitors of human tyrosyl-DNA phosphodiesterase 1 (TDP1): qHTS in cells in absence of CPT; Potency, µM (top dose mostly 46.2 µM), usual class: inhibitors; DT40 Tdp1-/- hTDP1 cells, no CPT, ATP luminescence, 48 h; actives 15% (n = 420,000); note: nearly all actives have a fitted effect of over 55% in size
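Cells were dispensed at 400 per well, compounds added by pin tool, plates incubated ≥48 hr at 37 °C, then CellTiter-Glo added for 30 min at room temperature before luminescence reading. Line: DT40 Tdp1-/- complemented with hTDP1; camptothecin omitted.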
TGFb CAGA inh: qHTS for Inhibitors of TGF-b: Confirmation of Cherry Picks | shares compounds with TGFb SMAD3 inh | HepG2 CAGA-GFP TGF-b reporter, GFP fluorescence, 18 h; cells stimulated with TGF-beta, 500 pg/mL | Potency, µM (series often up to 46.1 µM), most hits filed as inhibitors | actives 63% (n = 1,600) | AID 720534, 2013; note: nearly all actives have a fitted effect of over 65% in size
HepG2 tox-2: qHTS for Inhibitors of TGF-b: Cytotox Counterscreen for Cherry Picks. Potency, µM (series often up to 46.1 µM), most hits filed as inhibitors. HepG2 CAGA-GFP viability, ATP luminescence, 18 h; cells stimulated with TGF-beta, 500 pg/mL. actives 27% (n = 1,600). shares compounds with TGFb SMAD3 inh; note: nearly all actives have a fitted effect of over 70% in size
CCL64 TGFb inh: qHTS for Inhibitors of TGF-b: CCL64 Cells Orthogonal Assay for Cherry Picks; shares compounds with TGFb SMAD3 inh; CCL64 CAGA-GFP reporter, TGF-b stimulated, GFP fluorescence, 18 h; AID 720536, 2013; Potency, µM (top dose mostly 46.1 µM), hits mostly inhibitors; actives 41% (n = 1,600); note: nearly all actives have a fitted effect of over 65% in size
TGFb COP inh: qHTS for Inhibitors of TGF-b: Hit Validation in HepG2 Cells using COP promoter | actives 3% (n = 1,600) | HepG2 COP-GFP TGF-b reporter, GFP fluorescence, 18 h; cells stimulated by added recombinant TGF-beta | Potency, µM (highest dose often 46.1 µM), usual class: inhibitors | AID 720537, 2013 | shares compounds with TGFb SMAD3 inh; note: nearly all actives have a fitted effect of over 70% in size
A number is an active result; 0 = inactive; ? = inconclusive; - = no result given. Unless noted, calls come from the whole dose curve; as a rule, active = well fitted curve in the direction sought with a large enough effect; inconclusive = small, poorly fitted or top-dose-only effect, or another doubt; inactive = no such curve, though single readings can be large; an effect the other way counts as inactive or inconclusive.

SMILES	TDP1 block	HepG2 tox-1	IL-1B inflam inh	DT40 TDP1 CPT	TGFb SMAD3 inh	DT40 TDP1 no CPT	TGFb CAGA inh	HepG2 tox-2	CCL64 TGFb inh	TGFb COP inh
COc1cccc(CN2CCC(C(=O)N3CCC(C)CC3)CC2)c1	0	0	0	0	?	0	-	-	-	-
CC(=O)N1CCN(c2ccc(NC(=S)NC(=O)COc3ccc(C(C)(C)C)cc3)cc2)CC1	0	0	0	?	?	?	4.61µM	?	0	0
Cc1sc2ncnc(N3CCC(C(=O)N(C)CC(=O)Nc4ccc(Cl)c(C(F)(F)F)c4)CC3)c2c1C	0	0	-54.9	?	11.2µM	14.6µM	5.17µM	?	9.2µM	0
COc1ccc(-n2cc(C(=O)c3cc(Cl)ccc3O)cc(C#N)c2=O)cc1	0	0	0	0	0	?	-	-	-	-
CC(=O)c1cccc(OCc2cc(C(=O)N3CCSCC3)no2)c1	0	0	0	0	0	0	-	-	-	-
Cc1noc(C)c1S(=O)(=O)Nc1ccc2c(c1)C(=O)N([C@@H](C)CO)C[C@H](C)[C@@H](CN(C)Cc1ccc(C(F)(F)F)cc1)OCCCC[C@H](C)O2	-	0	?	?	10µM	?	?	?	32.6µM	0
CC(C)[C@H]1COCCS(=O)(=O)N1Cc1ccccc1-c1cccc2c1oc1ccccc12	-	0	0	?	?	18.4µM	9.2µM	0	0	0
Oc1ccccc1-c1nc2cnccn2c1Nc1ccc2c(c1)OCCO2	0	0	0	?	?	0	?	0	?	0
CC(=O)Nc1ccc2nc(NC(=O)c3ccc([N+](=O)[O-])o3)sc2c1	-	0	-61.3	?	5.01µM	?	1.84µM	20.6µM	?	0
COc1ccc(O)c(-c2cc(-c3ccccc3Cl)[nH]n2)c1	-	0	0	?	7.94µM	0	18.4µM	?	25.9µM	0
COC(=O)CN=Cc1c(C)[nH]n(-c2ccccc2)c1=O	0	0	0	0	0	0	-	-	-	-
CCCC(C)(C)C(=O)N1CCC1(C)C(=O)NS(=O)(=O)c1ccccc1Cl (centres undefined)	-	0	0	0	0	0	-	-	-	-
Cc1ccc2nc3c(c(Nc4ccc5c(c4)OCCO5)c2c1)CCC3	0	0	-92.2	16.4µM	3.55µM	18.4µM	?	?	?	0
